The source of these data is PubChem BioAssay AID1851 (National Center for Advancing Translational Sciences (NCATS), 2009).

The whole screen tested about 16,000 compounds, of which about 5,100 (32%) were called active. Another 25% or so got no clear call; they are omitted. The list shows a part of the results. A number with no mark means an inactive call. Calls come from the whole dose curve; as a rule, active = well fitted curve in the direction sought with a large enough effect; inconclusive = small, poorly fitted or top-dose-only effect, or effect the other way; inactive = no such curve, though single readings can be large or run the other way.
% is set by controls: 0 for no effect and ±100 for the full control effect.

In the assay the target is Cytochrome P450 3A4 (Homo sapiens) (UniProt P08684). The assay can be described thus: Cytochrome panel assay with activity outcomes. To be noted: recombinant CYP, pro-luciferin dealkylation, luminescence, p450-cyp3a4; series mostly up to 57.1 µM; activity, negative = inhibition: at the top concentration.
Sequence of Cytochrome P450 3A4 (Homo sapiens) (P08684 whole entry, looked up): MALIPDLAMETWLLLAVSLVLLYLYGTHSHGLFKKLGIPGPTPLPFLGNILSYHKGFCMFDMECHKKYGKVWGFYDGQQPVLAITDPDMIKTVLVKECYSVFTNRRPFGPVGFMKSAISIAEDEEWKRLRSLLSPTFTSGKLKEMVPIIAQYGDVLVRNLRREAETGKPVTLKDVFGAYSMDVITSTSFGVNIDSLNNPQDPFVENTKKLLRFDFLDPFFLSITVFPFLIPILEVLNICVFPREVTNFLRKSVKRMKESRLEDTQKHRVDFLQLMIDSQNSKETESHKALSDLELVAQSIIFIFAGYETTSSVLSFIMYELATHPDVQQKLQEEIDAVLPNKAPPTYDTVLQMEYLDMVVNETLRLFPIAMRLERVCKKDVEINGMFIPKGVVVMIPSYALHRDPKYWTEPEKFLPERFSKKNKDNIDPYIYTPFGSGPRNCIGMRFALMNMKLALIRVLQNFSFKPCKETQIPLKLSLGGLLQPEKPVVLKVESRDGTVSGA
The AC50 is the concentration at which the activity in the assay is half-maximal. For the compound `Cc1nc(SCC(=O)Nc2ccc3c(c2)OCCO3)c2oc3ccccc3c2n1`, the AC50 is 7.94 µM (active). With `CC(C)C(NC(=O)C12CC3CC(CC(C3)C1)C2)C(=O)NC1=NCCS1` (centres undefined), the AC50 was 15.8 µM (active). `CC1=C(C#N)C(NC(=O)C2CCCCC2)(C(F)(F)F)C(=O)N1` (centres undefined): the “activity, negative = inhibition” value is -17.3%. The same measure, in the same setting: next, `CN1CCC2(CC1)C1CN(C)CC=C1C(C#N)=C(N)C2(C#N)C#N` (centres undefined): -27.5%. On the same count and under the same terms, next, `CCCCCCCCCCCCCCCCCC(=O)O[C@H](CC(=O)O)C[N+](C)(C)C`: -3.53%.

As for `O=C(CN1CCCCC1)Nc1nnc(-c2ccc([N+](=O)[O-])cc2)s1`, the half-maximal activity concentration (AC50) is 7.94 µM (active). On the same count and under the same terms, in the case of `Cc1cccc(-n2nc([N+](=O)[O-])c(=NCc3cccnc3)n2O)c1` it was 15.8 µM (active). As to `CCCCCCN1Cc2ccccc2C1`, the “activity, negative = inhibition” value is -12.8%. The same measure, in the same setting: next, `CC1(C)[C@@H]2CC[C@]1(C)[C@@H](OC(=O)/C=C\c1ccccc1)C2`: -9.57% [at 11.4 µM].

With `COCCn1c(=O)c(-c2cccc(C#N)c2)nc2cnc(Oc3ccc(OC)cc3)nc21`, the half-maximal activity concentration (AC50) is 2.51 µM (active). With `CC(C)NC[C@H]1CCc2cc(CO)c([N+](=O)[O-])cc2N1`, the AC50 result was “inactive”. In the case of `COc1cc(C2C(C(=O)c3ccc(C)o3)=C(O)C(=O)N2CCc2ccccc2)ccc1O` (centres undefined), the “activity, negative = inhibition” value was -10.4%. As to `O=c1[nH]ncc2c3ccccc3n(Cc3ccccc3)c12`, the “activity, negative = inhibition” value is -5.96%. Take `CCCOc1ccc(OCCNC2CCCC2)cc1`: the activity, negative = inhibition is 10% [at 2.29 µM].

`COc1ccc(OC)c(C(=O)CN2C(=O)NC(C)(c3ccccc3)C2=O)c1` (centres undefined): the half-maximal activity concentration (AC50) was 10 µM (active). On to `CC(C)=C[C@H]1[C@@H](C(=O)Oc2ccccc2C(C)C)C1(C)C`, for which the activity, negative = inhibition was -13.1% [at 11.4 µM]. Consider `COc1ccc(Br)c2c1C[C@H](C(=O)O)CC2`, for which the activity, negative = inhibition was -12.7% [at 11.4 µM]. Consider `Cc1cccc(CNc2ncncc2-c2ccccc2Cl)c1`, for which the AC50 is 0.2 µM (active).

With `O=S1(=O)[C@H]([C@H]2CC3c4ccccc4C2c2ccccc23)[C@@H](N2CCCCC2)[C@@H]1c1ccccc1`, the AC50 was 1 µM (active).

As for `Cc1ccc(C(=O)CN(C(=O)c2ccc(Cl)cc2)N2C(=O)c3ccccc3C2=O)cc1`, the AC50 is 10 µM (active). In the case of `NC(=O)NC(=O)Nc1ccccc1Cl`, the “activity, negative = inhibition” value was -6.66%. With `COc1ccc(NC(=O)OC(C)C)cc1`, the activity, negative = inhibition was -9.73% [at 2.29 µM]. Same read-out and setting: next, `CO[C@H]1COC(=O)CCC[C@@H](C)[C@H](OC)COC(=O)[C@@H](C)NC(=O)C/C=C\[C@@H]1C`: -24.2% [at 11.4 µM]; `CC1(C)CC(=O)C/C(=N/NC(=O)CCCOc2ccc(Cl)cc2Cl)C1`: -15.2% [at 2.29 µM].

`CN1CCC(=C2c3ccccc3Sc3ccccc32)CC1`: the activity, negative = inhibition was 27.7% [at 25.6 µM]. With `Cc1ccsc1/C=N/Nc1nc(Cl)c(Cl)cc1Cl`, the “activity, negative = inhibition” value is -21% [at 2.29 µM].

As for `O=C(CSCc1c(F)cccc1Cl)NCC1CCCO1` (centres undefined), the “activity, negative = inhibition” value was -15.8%. On to `COc1ccc(C2N=C(N)N=C(N)N2c2ccccc2OC)cc1OC` (centres undefined), for which the activity, negative = inhibition was -8.43% [at 2.29 µM]. Regarding `Cc1ccc(O)c(C(=O)c2cc(C#N)c(=O)n(-c3c(C)n(C)n(-c4ccccc4)c3=O)c2)c1`, the AC50 is 5.62 µM (active). For `CN(C)c1ccc(-c2ccc3ncnc(NC4CC4)c3c2)cc1`, the AC50 is 3.16 µM (active). Same read-out and setting: next, `Cc1cc(NC(=O)COC(=O)c2ccc(S(=O)(=O)N3CCCc4ccccc43)cc2)no1`: 0.891 µM (active); `CC(C)(C)c1cc(/C=C(\C#N)C(N)=S)cc(C(C)(C)C)c1O`: 3.98 µM (active). Consider `CC[C@H](C)C(=O)O[C@H]1CCC=C2C=C[C@H](C)[C@H](CC[C@@H]3C[C@H](O)CC(=O)O3)[C@H]21`, for which the AC50 is 12.6 µM (active). For the compound `COc1ccc(O[C@H]2C=C[C@@H](c3ccccc3)O[C@H]2COC(=O)CC/C(C)=N\O[C@@H](C)c2cn([C@H]3COC[C@H]3O)nn2)cc1`, the AC50 was 3.98 µM (active).

Take `CCc1ccccc1NC(=O)C1C(c2ccccc2)C1(Cl)Cl` (centres undefined): the AC50 was 15.8 µM (active).

As for `CN(C)S(=O)(=O)c1nc(Cl)c2[nH]cnc2n1`, the “activity, negative = inhibition” value was -5.34% [at 11.4 µM]. Regarding `CCC(Sc1ncccc1C(=O)O)C(=O)N1CCOCC1` (centres undefined), the “activity, negative = inhibition” value was 3.75%. As for `Cc1c(C(=O)Nc2ccc(OCc3ccccc3)cc2)cccc1[N+](=O)[O-]`, the “activity, negative = inhibition” value is 15.6%. Still for that read-out and setting: next, `Cc1ccc(S(=O)(=O)O/N=C2/CCCc3occc32)cc1`: 1.14%.

For `N[C@H](C(=O)O)c1ccc(C(=O)O)cc1`, the “activity, negative = inhibition” value is -13.3%. For `CC1CCCC(C)N1C(=O)C1CC(c2ccc(F)cc2)=NO1` (centres undefined), the concentration at half-maximal activity (AC50) is 11.2 µM (active). Same read-out and setting: next, `Cc1ccc(C(=O)NNC(=S)NC(=O)c2ccc(Cl)cc2)cc1`: 14.1 µM (active); `COc1cccc(-c2ccc3ncnc(NCCc4c[nH]c5ccc(OC)cc45)c3c2)c1`: 1.26 µM (active). For `CCCNC(=O)OC[C@@H]1O[C@H](CCO/N=C(\C)CCN2CCCCc3nc(C)c(C)cc32)C=C[C@@H]1Oc1ccc(OC)cc1`, the AC50 was 3.16 µM (active).
